Assay results reported in ChEMBL document CHEMBL3433997, “St. Jude Leishmania screening dataset” (2016).

Assays:
Assay type in all cases: functional
[1] = target: Solute carrier family 2, facilitated glucose transporter member 1 (Homo sapiens) (UniProt P11166); experiment: ST_JUDE_LEISH: Cytotoxicity at 2uM final concentration against transgenic Leishmania Mexicana promastigotes LmGLUT1 that are glucose transport deficient and complemented with the human glucose transporter GLUT1. Activity is measured by DNA content using SYBR green in vitro
Solute carrier family 2, facilitated glucose transporter member 1 (Homo sapiens), sequence (P11166 whole entry): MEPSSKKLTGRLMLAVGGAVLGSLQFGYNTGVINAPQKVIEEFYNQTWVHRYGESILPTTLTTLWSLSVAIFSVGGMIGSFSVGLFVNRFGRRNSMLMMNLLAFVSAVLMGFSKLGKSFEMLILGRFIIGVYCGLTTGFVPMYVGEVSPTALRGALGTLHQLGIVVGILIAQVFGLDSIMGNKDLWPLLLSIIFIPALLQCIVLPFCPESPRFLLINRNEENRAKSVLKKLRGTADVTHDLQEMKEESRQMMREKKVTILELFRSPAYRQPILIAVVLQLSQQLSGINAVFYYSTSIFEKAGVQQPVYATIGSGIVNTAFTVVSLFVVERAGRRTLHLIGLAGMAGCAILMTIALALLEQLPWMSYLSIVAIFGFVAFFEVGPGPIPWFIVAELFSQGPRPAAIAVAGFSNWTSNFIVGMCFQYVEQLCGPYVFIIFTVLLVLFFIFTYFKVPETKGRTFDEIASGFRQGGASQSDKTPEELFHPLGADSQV

[2] = target: Hexose transporter 1 (Plasmodium falciparum) (UniProt O97467); experiment: ST_JUDE_LEISH: Cytotoxicity at 2uM final concentration against transgenic Leishmania Mexicana promastigotes LmPfHT that are glucose transport deficient and complemented with the Plasmodium falciparum hexose transporter. Activity is measured by DNA content using SYBR green in vitro
[3] = target: Glucose transporter (Leishmania mexicana) (UniProt O61059); experiment: ST_JUDE_LEISH: Cytotoxicity at 2uM final concentration against transgenic Leishmania Mexicana promastigotes LmGT2 that are glucose transport deficient and complemented with the L. Mexicana glucose transporter 2. Activity is measured by DNA content using SYBR green in vitro

SMILES | inhibition [1] [%] | inhibition [2] [%] | inhibition [3] [%]
O=C(Nc1ccc(OC2CCN(Cc3ccsc3)C2)c(Cl)c1)c1ccsc1 (configuration not stated) | 2.57 | 2.64 | 1.08
CN(C)c1ccc(CN2CCC(NC(=O)c3ccc(-c4ccccc4Cl)s3)CC2)cc1 | 2.51 | 1.07 | 1.76
COc1cccc(-c2ccc(C(=O)NC3CCN(Cc4ccc(N(C)C)cc4)CC3)s2)c1 | 2.66 | 1.14 | -0.07
O=C(Nc1cccc(-c2cccc(-c3nc4cc(C(F)(F)F)ccc4[nH]3)c2)c1)c1csnn1 | 12.8 | 9.97 | 9.43
